Test results reported in the supplement of paper PMC10127200.
Where a name gives a salt, the structure may show the parent alone.

Key:
Assay in all cases: Euclidean distance of Cell Painting phenotypic profile (signed KS, 77 features) to DMSO centroid (dimensionless distance); 5 or 10 uM (library dependent); higher = stronger phenotypic change vs DMSO (phenoactivity)
Conditions in all cases: 48 h
786-O = tested on: 786-O
Method in brief: (§1)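 Five cancer lines, together with a healthy fibroblast line, received library compounds for 48 h at a library-dependent 10 or 5 uM and 0.1% DMSO final. Harmony then derived 77 features from confocal 20X images (9 fields/well) of the stained cells, scoring each as a signed Kolmogorov-Smirnov statistic against same-plate vehicle wells. After plate-position correction, correlation weighting and replicate averaging at the top dose, phenoactivity was taken as each profile's Euclidean distance to the median vehicle profile.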

A549 = tested on: A549
Method in brief: as §1

DU145 = tested on: DU145
Method in brief: as §1

FB = tested on: FB
Method in brief: as §1

HEPG2 = tested on: HEPG2
Method in brief: as §1

OVCAR4 = tested on: OVCAR4
Method in brief: as §1

Row | SMILES | Euclidean distance (786-O) | Euclidean distance (A549) | Euclidean distance (DU145) | Euclidean distance (FB) | Euclidean distance (HEPG2) | Euclidean distance (OVCAR4)
1 | COc1cc(Nc2ncc(F)c(Nc3ccc4c(n3)N(COP(=O)(O)O)C(=O)C(C)(C)O4)n2)cc(OC)c1OC [Fostamatinib (R788)] | 2.67 | 4.8 | 3.08 | 3.33 | 2.44 | 3.7
2 | CN1C(=O)CC(c2ccccc2)C1=O (configuration not stated) [Phensuximide] | 0.788 | 1.12 | 1.01 | 0.827 | 0.849 | 0.954
3 | O=[N+]([O-])c1ccc(O)c2ncccc12 [Nitroxoline] | 2.71 | 2.74 | 1.76 | 1.94 | 1.71 | 2.24
4 | Cn1cc(Nc2nccc(N3C[C@H]4CC[C@@H](C3)N4C(=O)[C@@H]3CC3(F)F)n2)cn1 | 1.66 | 1.31 | 0.715 | 2.16 | 0.594 | 3.68
5 | CCC[S+]([O-])c1ccc2[nH]c(NC(=O)OC)nc2c1 (configuration not stated) [Albendazole Oxide] | 1.29 | 1.23 | 0.768 | 0.918 | 0.943 | 1.26
6 | CC(C)[C@H](NC(=O)[C@H](CC(=O)O)NC(=O)[C@H](CCCCN)NC(=O)[C@@H](N)CCCN=C(N)N)C(=O)N[C@@H](Cc1ccc(O)cc1)C(=O)O [Thymopentin] | 1.56 | 1.19 | 0.821 | 0.825 | 0.557 | 1.06
7 | CCOC(=O)CC(=O)N1CCSC1COc1ccccc1OC (configuration not stated) [Moguisteine] | 1.45 | 0.946 | 1.1 | 0.84 | 1.08 | 1.01
8 | Cc1c(O)c(=O)ccn1C [Deferiprone] | 1.58 | 0.809 | 1.07 | 1.18 | 0.561 | 0.947
9 | Cc1ccnc(NS(=O)(=O)c2ccc(N)cc2)n1 [Sulfamerazine] | 1.24 | 0.793 | 0.847 | 0.862 | 0.67 | 1.2
10 | NC(=O)N1c2ccccc2C=Cc2ccccc21 [Carbamazepine] | 1.69 | 0.483 | 1.26 | 0.984 | 1.28 | 1.59
11 | COc1ccc2[nH]cc(CCNC(C)=O)c2c1 [Melatonin] | 0.969 | 0.391 | 0.808 | 0.749 | 0.681 | 0.982
12 | CCCCCCCC(=O)N[C@H](CN1CCCC1)[C@H](O)c1ccc2c(c1)OCCO2 [Eliglustat] | 0.75 | 1.58 | 1.05 | 1.48 | 1.2 | 1.06
13 | CCN(CC)CCNC(=O)c1cc(Cl)c(N)cc1OC [Metoclopramide HCl] | 0.662 | 0.513 | 0.62 | 0.54 | 0.614 | 0.647
14 | C[C@@H](O)[C@H]1C(=O)N2C(C(=O)[O-])=C(SC3Cn4cnc[n+]4C3)[C@H](C)[C@H]12 (some centres not stated) [Biapenem] | 1.35 | 0.934 | 1.14 | 1.22 | 1.02 | 0.838
15 | CC(=O)OCC(=O)[C@H]1CC[C@H]2[C@@H]3CCC4=CC(=O)CC[C@]4(C)[C@H]3CC[C@]12C [Deoxycorticosterone acetate] | 0.997 | 0.852 | 0.854 | 1.02 | 0.569 | 1.51
16 | C[C@H]1[C@H](C)CC[C@]2(C(=O)O[C@@H]3O[C@H](CO[C@@H]4O[C@H](CO)[C@@H](O[C@@H]5O[C@@H](C)[C@H](O)[C@@H](O)[C@H]5O)[C@H](O)[C@H]4O)[C@@H](O)[C@H](O)[C@H]3O)CC[C@]3(C)C(=CC[C@@H]4[C@@]5(C)C[C@@H](O)[C@H](O)[C@@](C)(CO)[C@@H]5[C@H](O)C[C@]43C)[C@H]12 [Madecassoside] | 0.76 | 0.636 | 0.932 | 1.03 | 0.483 | 1.28
17 | CCOc1ccc(Cc2cc([C@@H]3O[C@H](SC)[C@@H](O)[C@H](O)[C@H]3O)ccc2Cl)cc1 [Sotagliflozin (LX4211)] | 1.32 | 1.07 | 1.9 | 0.889 | 0.553 | 0.781
18 | NC(=O)C(c1ccccc1)(c1ccccc1)[C@@H]1CCN(CCc2ccc3c(c2)CCO3)C1 [Darifenacin HBr] | 1.59 | 0.89 | 0.786 | 1.4 | 1.11 | 1.04
19 | NNc1nncc2ccccc12 [Hydralazine HCl] | 1.33 | 1.23 | 0.857 | 1.33 | 0.411 | 0.975
20 | COc1ccccc1OCC(O)CN1CCN(CC(=O)Nc2c(C)cccc2C)CC1 (configuration not stated) [Ranolazine] | 1.2 | 0.699 | 0.507 | 0.669 | 1.08 | 1.09
21 | Cc1c(-c2cnccn2)ssc1=S [Oltipraz] | 1.13 | 0.941 | 0.666 | 0.877 | 1.11 | 1.3
22 | Cc1c(-c2ccc(O)cc2)n(Cc2ccc(OCCN3CCCCCC3)cc2)c2ccc(O)cc12 [Bazedoxifene HCl] | 5.12 | 4.91 | 3.42 | 4.82 | 4.62 | 4.32
23 | OB1OCc2cc(F)ccc21 [Tavaborole (AN-2690)] | 0.735 | 0.76 | 0.961 | 1.16 | 0.354 | 0.974
24 | COc1cc2c(cc1-c1c(C)noc1C)ncc1[nH]c(=O)n([C@H](C)c3ccccn3)c12 | 2.62 | 2.24 | 1.84 | 3.75 | 1.77 | 2.03

Row | SMILES | Euclidean distance (786-O) | Euclidean distance (A549) | Euclidean distance (DU145) | Euclidean distance (FB) | Euclidean distance (HEPG2) | Euclidean distance (OVCAR4)
25 | O=C(/C=C\n1cnc(-c2cc(C(F)(F)F)cc(C(F)(F)F)c2)n1)NNc1cnccn1 | 2.36 | 3.91 | 2.72 | 3.85 | 2.34 | 3.83
26 | CCC(=O)NS(=O)(=O)c1ccc(-c2c(-c3ccccc3)noc2C)cc1 [Parecoxib Sodium] | 0.662 | 0.521 | 0.541 | 0.844 | 0.676 | 0.905
27 | C[C@@H]1C/C=C/C=C/C=C/C=C/[C@H](O[C@@H]2O[C@H](C)[C@@H](O)[C@H](N)[C@@H]2O)C[C@@H]2O[C@](O)(C[C@@H](O)C[C@H]3O[C@@H]3/C=C/C(=O)O1)C[C@H](O)[C@H]2C(=O)O [Natamycin] | 1.51 | 0.972 | 1.07 | 1.11 | 1.14 | 1.02
28 | CNCCCN1c2ccccc2CCc2ccccc21 [Desipramine Hydrochloride] | 0.817 | 1.07 | 1.11 | 1.73 | 1.43 | 1.25
29 | CC(C)c1ccc2oc3nc(N)c(C(=O)O)cc3c(=O)c2c1 [Amlexanox] | 0.725 | 0.9 | 0.886 | 0.891 | 0.909 | 0.738
30 | CCN(CC)CCCC(C)Nc1nc(C)cc(Nc2ccc3nc(C)cc(N)c3c2)n1 (configuration not stated) | 0.637 | 0.976 | 0.753 | 0.932 | 2.01 | 1.16
31 | C[C@H](NC(=O)[C@@H](O)c1cc(F)cc(F)c1)C(=O)N[C@@H]1C(=O)N(C)c2ccccc2-c2ccccc21 | 1.22 | 1.36 | 1.05 | 0.939 | 0.864 | 1.42
32 | CC(C)(C)c1cc(C(C)(C)C)c(NC(=O)c2c[nH]c3ccccc3c2=O)cc1O [Ivacaftor (VX-770)] | 2.11 | 2.23 | 1.21 | 0.989 | 1.96 | 1.56
33 | C1CCN2C[C@@H]3C[C@@H](CN4CCCC[C@@H]34)[C@H]2C1 [(-)-Sparteine Sulfate] | 0.93 | 0.957 | 0.846 | 1.03 | 0.474 | 1.04
34 | CCCN[C@H]1CCc2nc(N)sc2C1 [Pramipexole 2HCl Monohydrate] | 0.779 | 1.01 | 1.58 | 1.08 | 0.888 | 1.26
35 | C[C@H]1CNC(=O)c2cnn3ccc(nc23)N[C@H](C)c2cc(F)ccc2O1 | 4.06 | 4.83 | 5.02 | 3.45 | 2.14 | 4.45
36 | C[C@@H](Oc1cc(-c2cnn(C3CCNCC3)c2)cnc1N)c1c(Cl)ccc(F)c1Cl | 3.69 | 4.3 | 3.56 | 5.27 | 4.27 | 4.15
37 | O=c1ccn([C@@H]2O[C@H](CO)[C@@H](O)[C@H]2O)c(=O)[nH]1 [Uridine] | 1.22 | 0.801 | 0.955 | 0.869 | 1.9 | 0.863
38 | C[C@@H](N)c1ccc(C(=O)Nc2ccnc3[nH]ccc23)cc1 | 1.87 | 3.06 | 3.16 | 3.73 | 2.26 | 2.05
39 | OCCN1CCN(CCCN2c3ccccc3Sc3ccc(C(F)(F)F)cc32)CC1 [Fluphenazine dihydrochloride] | 1.98 | 2.27 | 1.87 | 2.76 | 2.66 | 1.77
40 | CC(C)(C#N)c1ccc(N2C(=O)OCc3cnc4ccc(-c5cnc6ccccc6c5)cc4c32)cc1 | 3.92 | 2.98 | 0.959 | 0.992 | 0.996 | 4.19
41 | CC(=O)O[C@H]1C[C@@]2(C)[C@@H](C[C@@H](O)[C@H]3[C@@]4(C)CC[C@@H](O)[C@@H](C)[C@@H]4CC[C@@]32C)/C1=C(\CCC=C(C)C)C(=O)O [Fusidine] | 0.63 | 0.807 | 0.822 | 0.84 | 0.634 | 1.3
42 | CCOc1nc2cccc(C(=O)OC(C)OC(=O)OC3CCCCC3)c2n1Cc1ccc(-c2ccccc2-c2nn[nH]n2)cc1 (configuration not stated) [Candesartan Cilexetil] | 1.1 | 0.605 | 1.35 | 0.788 | 1.82 | 1.29
43 | Cc1ccc(S(=O)(=O)OCC(=O)Nc2ccc(C(=O)O)c(O)c2)cc1 | 1.33 | 1.22 | 1.04 | 0.948 | 0.793 | 1.47
44 | CO/N=C(\C(=O)N[C@@H]1C(=O)N2C(C(=O)[O-])=C(C[n+]3cccc4c3CCC4)CS[C@H]12)c1csc(N)n1 [Cefpirome sulfate] | 0.835 | 0.636 | 0.405 | 0.989 | 0.508 | 0.689
45 | C=C1C[C@@]2(O)O[C@@]3(C[C@H]2C(C)C)[C@@H](C)CC[C@@H]13 [Curcumol] | 1.06 | 1.43 | 0.943 | 1.3 | 0.814 | 1.43
46 | CNC(=O)c1ccc(-c2cnc3ncc(Cc4ccc5ncccc5c4)n3n2)cc1F | 1.36 | 0.853 | 0.871 | 0.899 | 0.745 | 0.726
47 | O=C1CC2(CCCC2)CC(=O)N1CCCCN1CCN(c2ncccn2)CC1 [Buspirone HCl] | 0.547 | 0.965 | 0.869 | 0.994 | 0.61 | 1.32
